The source made the active and inactive calls.
Assays:
[1] = target: Albumin (Bos taurus) (UniProt P02769); assay: compounds binding labelled BSA control protein – biochemical, small-molecule microarray, Alexa647 label, 635/667 nm fluorescence, artefact control for SMM control protein annotation, profiling panel (AID 1118); details: BSA-A647 binding, fluorescence 635 nm, higher = more signal;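 further: score merges 667 nm emission intensity and signal-to-noise per printed compound spot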
[2] = probe aXIP binding to arrayed compounds – biochemical, NeuroSMM set, 635/667 nm fluorescence, primary screen (AID 1119); details: small-molecule microarray, higher = more signal, called active from +8 up or from −8 down;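 further: probe is the protein aXip251-270 applied at 1 µg/mL to compound-printed slides; binding of probe to printed compounds measured as 667 nm fluorescence plus signal to noise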
[3] = probe aNOTCH3 binding on compound microarray – biochemical, small-molecule microarray, 635/667 nm fluorescence, primary screen (AID 1120); details: higher = more signal;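 further: probe is a biotin-tagged antibody raised against NOTCH3 rather than NOTCH3 protein; score merges spot fluorescence near 667 nm with spot signal to noise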
[4] = probe aNOTCH2 binding on compound microarray – biochemical, small-molecule microarray, 635/667 nm fluorescence, primary screen (AID 1121); details: higher = more signal;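 further: score merges feature fluorescence read at 667 nm with its signal to noise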
[5] = target: Carbonic anhydrase 2 (Homo sapiens) (UniProt P00918); assay: compounds binding carbonic anhydrase 2 – biochemical, small-molecule microarray, Alexa647-labelled CAII, profiling panel (AID 1122); details: CAII-A647 binding fluorescence, higher = more signal
[6] = COS7 lysate on small-molecule microarray, probe aHis, 635 nm (AID 1123); details: COS7 cell lysate, fluorescence, higher = more signal;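 further: z-score combines 667nm fluorescence intensity with signal-to-noise per printed compound spot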
[7] = probe aLAP1 signal on lysate-treated microarray – cell lysate, small-molecule microarray, COS7 lysate, primary screen (AID 1124); details: probe aLAP1, fluorescence, higher = more signal;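 further: lysate comes from COS7 cells expressing LAP1 and is applied at 0.3 µg/mL; score merges spot fluorescence near 667 nm with signal-to-noise over triplicate slides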
[8] = system: Sam68 (KHDRBS1); assay: compounds binding KHDRBS1 protein – biochemical, small-molecule microarray, 635 nm fluorescence, primary screen (AID 1125); details: higher = more signal;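 further: score merges 667 nm channel intensity with signal to noise over triplicate slides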
[9] = system: Chordin-like protein 2 (CHRDL2); assay: compounds binding chordin-like 2 – biochemical, small-molecule microarray, 635 nm fluorescence, primary screen (AID 1126); details: fluorescence 635 nm, higher = more signal;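 further: printed compound slides probed with Chrdl2 protein at 4 µg/mL for 1 h at 4 C; score merges 667 nm emission intensity with signal to noise over three replicate slides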
[10] = target: Concanavalin-A (Canavalia ensiformis) (UniProt P02866); assay: compounds binding concanavalin A lectin – biochemical, small-molecule microarray, Alexa647 label, 635 nm, artefact control for SMM control protein annotation, primary screen (AID 1127); details: ConA-A647 binding fluorescence, higher = more signal;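 further: z combines 667 nm emission intensity with signal-to-noise across three replicate slides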
Chain of Concanavalin-A (Canavalia ensiformis) (P02866 whole entry, looked up): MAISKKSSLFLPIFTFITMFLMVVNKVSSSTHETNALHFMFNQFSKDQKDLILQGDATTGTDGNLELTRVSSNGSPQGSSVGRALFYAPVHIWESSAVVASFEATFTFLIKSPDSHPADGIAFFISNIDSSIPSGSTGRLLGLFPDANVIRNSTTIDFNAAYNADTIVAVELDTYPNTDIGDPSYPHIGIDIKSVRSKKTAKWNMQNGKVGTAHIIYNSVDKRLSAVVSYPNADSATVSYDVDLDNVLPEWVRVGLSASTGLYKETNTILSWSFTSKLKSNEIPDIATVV

Chain of Albumin (Bos taurus) (P02769 whole entry, looked up): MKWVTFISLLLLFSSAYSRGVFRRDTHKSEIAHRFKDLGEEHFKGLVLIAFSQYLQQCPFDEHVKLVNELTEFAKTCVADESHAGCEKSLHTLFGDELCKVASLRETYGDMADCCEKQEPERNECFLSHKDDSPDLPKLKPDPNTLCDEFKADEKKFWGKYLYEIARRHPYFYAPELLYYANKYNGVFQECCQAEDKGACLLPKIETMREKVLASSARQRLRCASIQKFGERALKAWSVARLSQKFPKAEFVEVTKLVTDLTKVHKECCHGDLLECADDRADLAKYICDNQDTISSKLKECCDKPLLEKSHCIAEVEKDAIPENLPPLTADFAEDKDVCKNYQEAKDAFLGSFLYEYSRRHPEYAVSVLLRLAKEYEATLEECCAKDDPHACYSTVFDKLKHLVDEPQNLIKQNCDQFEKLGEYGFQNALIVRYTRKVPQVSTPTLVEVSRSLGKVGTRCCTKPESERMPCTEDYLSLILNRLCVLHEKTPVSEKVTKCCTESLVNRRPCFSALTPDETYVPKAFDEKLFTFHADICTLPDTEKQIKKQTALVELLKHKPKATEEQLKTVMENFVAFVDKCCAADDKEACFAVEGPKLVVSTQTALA

SMILES	composite z-score [1]	composite Z-score [2]	composite z-score [3]	composite z-score [4]	composite z-score [5]	composite z-score [6]	composite z-score [7]	composite z-score [8]	composite z-score [9]	composite z-score [10]
CCc1cccc(NC(=O)O[C@H]2[C@H](OC(=O)Nc3ccc4c(c3)OCO4)[C@@H](OC(=O)Nc3ccc4c(c3)OCO4)[C@@H](OC)O[C@@H]2CO)c1	0.539	0.108 (inactive)	0.42	-0.0714	0.645	2.42	0.665	1.29	0.463	0.638
[N-]=[N+]=NCc1ccccc1C[C@]1(C(=O)NCc2ccccc2)N=C(c2ccc(OCCCO)cc2)O[C@H]1c1ccccc1N=[N+]=[N-]	0.841	0.187 (inactive)	0.531	-0.098	0.476	1.91	0.317	1.09	-0.38	0.822
O=C(CS)NCCCCCNC(=O)[C@H]1C[C@H]2C(=O)N3CCC[C@H]3C(=O)N2[C@H]1c1cccc(OCCO)c1	-1.4	0.62 (inactive)	0.121	-0.101	0.46	2.45	0.729	1.34	1.4	1.2
CCN1C(=O)[C@H]2[C@H]3[C@H](O)[C@H](O)CC(=NOCc4ccccc4)[C@@H]3CC[C@H]2C1=O	-0.0633	1.92 (inactive)	0.302	-0.186	0.0453	0.37	1.74	0.598	0.589	0.7
CN(C)CCCNC(=O)[C@@H]1c2ccccc2C(=O)N(Cc2cc(F)cc(C(F)(F)F)c2)[C@H]1c1ccc(CO)cc1	0.277	0.451 (inactive)	-0.0976	-0.114	0.783	0.969	0.578	0.946	1.08	0.21
CN(C)c1ccc(C(O)C2C=CC3C(=O)N(c4ccccc4)C(=O)C3N2Nc2ccccc2F)cc1 (stereo not given)	0.62	-0.122 (inactive)	0.134	0.0605	0.522	1.11	-0.301	0.87	-0.371	0.676
COc1ccccc1CN1C(=O)c2ccccc2[C@@H](C(=O)NCC(F)(F)F)[C@@H]1c1ccc(CO)cc1	0.522	-0.786 (inactive)	-0.15	-0.167	0.595	0.839	0.0761	1.33	-0.365	0.721
Cn1c(=O)n2n(c1=O)[C@H]1[C@H](O)[C@@H]3O[C@@H]3C(=NOC[C@@H](O)COCc3ccco3)[C@H]1CC2	0.125	-0.383 (inactive)	0.236	-0.208	-0.142	0.145	-0.0856	0.373	0.535	0.59
CO[C@@H]1COC(=O)CCC[C@@H](C)[C@H](OC)COC(=O)CCC[C@H]1C	-0.27	0.231 (inactive)	-0.0967	-0.0907	-0.277	-0.307	-0.0693	-0.12	0.777	-0.302
O=C(NN=C1C[C@@H](O)[C@@H](O)[C@@H]2[C@@H]3C(=O)N(c4ccc(F)cc4F)C(=O)[C@@H]3CC[C@@H]12)OCc1ccccc1	0.458	-0.662 (inactive)	0.0952	-0.123	0.129	0.229	0.3	0.661	0.272	0.247
COc1ccc(COC(=O)NN=C2C[C@@H](O)[C@@H](O)[C@@H]3[C@@H]4C(=O)N(c5ccc(F)cc5F)C(=O)[C@@H]4CC[C@@H]23)cc1	0.688	-0.0662 (inactive)	0.112	-0.14	-0.416	-0.413	-0.2	-0.356	-0.0448	0.454
O=C1[C@H]2[C@H]3[C@H](O)[C@H](O)CC(=NOCc4ccccc4)[C@@H]3CC[C@H]2C(=O)N1C1CCCCC1	0.0567	-0.718 (inactive)	-0.0903	-0.196	0.539	0.737	-0.785	0.357	-0.142	-0.0593
O=C1[C@H]2[C@H]3[C@H](O)[C@H](O)CC(=NOC[C@@H](O)COCc4ccco4)[C@@H]3CC[C@H]2C(=O)N1c1ccc(F)cc1F	-0.126	-0.397 (inactive)	-0.205	-0.14	-0.438	-1.08	0.0425	0.235	1.38	-0.359
C[C@H](c1ccccc1)N1C(=O)[C@H]2[C@@H]3C(=CC[C@H]2C1=O)C(=O)[C@H]1O[C@H]1[C@H]3O	0.166	-0.0238 (inactive)	-0.111	-0.147	-0.182	-0.51	0.172	-0.136	1.02	0.471
CO[C@H]1O[C@H](CO)[C@@H](OC(=O)Nc2ccc(C#N)cc2)[C@H](OC(=O)c2cc3ccccc3[nH]2)[C@H]1OC(=O)c1cc2ccccc2[nH]1	0.904	1.79 (inactive)	0.078	-0.0211	0.627	2.41	1.5	1.31	0.451	1.13
COc1ccc(O[C@H]2C=C[C@@H](c3ccccc3)O[C@@H]2COC(=O)N2CCCCC2)cc1	-0.725	0.0229 (inactive)	-0.131	-0.111	-0.29	-0.482	0.0033	-0.907	0.387	-0.578
CO[C@@H]1COC(=O)CCC[C@@H](C)[C@H](OC)COC(=O)[C@H](Cc2ccccc2)NC(=O)CC=C[C@H]1C	-0.603	0.274 (inactive)	-0.16	-0.175	-0.571	-1.42	-0.34	-1.56	1.39	-1.21

SMILES	composite z-score [1]	composite Z-score [2]	composite z-score [3]	composite z-score [4]	composite z-score [5]	composite z-score [6]	composite z-score [7]	composite z-score [8]	composite z-score [9]	composite z-score [10]
CCN1C(=O)[C@H]2[C@H]3[C@H](O)[C@H](O)CC(=NO[C@@H]4O[C@H](CO)[C@@H](O)[C@H](O)[C@H]4O)[C@@H]3CC[C@H]2C1=O	-0.647	0.103 (inactive)	-0.213	-0.203	-0.12	-1.22	-0.378	-1.5	-0.229	-1.14
CC1(C)OCC(C(O)C2=CCCCC2=O)CO1 (stereo not given)	0.157	0.0887 (inactive)	0.119	0.148	0.548	0.395	0.697	0.826	0.883	1.01
CCOC(=O)CCN1C(=O)[C@H]2[C@H]3[C@H](O)[C@H](O)CC(=NOC[C@@H](O)COCc4ccco4)[C@H]3CC[C@H]2C1=O	0.494	-0.0692 (inactive)	0.0059	-0.171	0.0762	-0.128	0.0706	1.32	-0.173	0.66
CCOC(=O)[C@H](Cc1ccccc1)NC(=O)CCC1CC(OC(=O)NCc2ccc3c(c2)OCO3)CC2(CCCC(COC(=O)NCc3cccc(C(F)(F)F)c3)O2)O1 (stereo not given in full)	-0.0075	-0.944 (inactive)	0.0224	-0.123	-0.106	0.287	-0.0375	0.843	0.393	0.546
CC(C)CN1CCc2nc(-c3ccccc3)c3c(c2CC1)CO[C@@H](C)C3	-0.249	-0.002 (inactive)	0.154	-0.16	-0.143	-0.258	-0.673	-0.168	0.74	0.0721
COC(=O)CC=C[C@H](C)[C@@H](OCc1ccccc1Br)C(C)C	-0.0311	-0.0469 (inactive)	-0.0343	-0.113	-0.279	0.164	0.0326	-0.385	0.382	0.112
CC(C)=NOCc1cccc(-c2cc(-c3ccccc3)no2)c1	-0.0583	0.123 (inactive)	0.062	-0.203	0.257	0.686	0.0499	1	0.564	1.02
COCCOC(=O)N1C(=O)[C@@]2(c3cc(C#CCNC(N)=O)ccc31)[C@H](c1ccc(O)cc1)N1[C@H](c3ccccc3)[C@H](c3ccccc3)OC(=O)[C@H]1[C@@H]2C(=O)N1CCCCCCC1	-0.466	-0.624 (inactive)	0.207	-0.108	0.244	0.734	0.382	1.3	1.15	0.615
CC(C)C[C@@H]1NC(=O)[C@H]2C[C@@H](C(=O)NCCCCCCN(C)C)[C@@H](c3cccc(OCCO)c3)N2C1=O	-0.615	2.07 (inactive)	0.16	-0.153	0.557	2.81	1.44	1.31	1.47	1.09
CC(CCN1CCc2nc(-c3ccccc3)c(-c3ccccc3)cc2C1)=NOC(C)CN1CCCCc2nc(C)c(C)cc21 (stereo not given)	0.56	0.766 (inactive)	0.0379	-0.14	0.209	0.789	0.154	1.28	0.308	1.05
COc1ccccc1CN1C(=O)c2ccccc2[C@@]2(Cc3ccccc3N(C(C)C)C2=O)[C@@H]1c1ccc(CO)cc1	0.282	0.0371 (inactive)	-0.0581	-0.117	-0.0384	0.209	0.21	-0.067	-0.381	0.262
COc1ccc(-c2nc3c(c4c2C[C@H](C)OC4)CN(CCC(C)C)CC3)cc1	0.556	0.292 (inactive)	-0.166	-0.0167	0.441	0.455	-0.177	1.23	0.348	0.928
CC(=O)OC[C@H]1O[C@H](CCON=C(C)CCN2CCc3nc(-c4ccccc4)c(-c4ccccc4)cc3C2)C=C[C@@H]1OC(C)=O	0.768	0.607 (inactive)	0.146	-0.0877	0.181	0.761	0.466	0.975	-0.0682	-0.0278
COC(=O)[C@@H]1CC[C@H](C)[C@@H](c2ccc(C)cc2)N1C(=O)c1ccc(C=NOC[C@@H](O)COCc2ccco2)cc1	-0.188	-0.93 (inactive)	-0.0077	-0.195	-0.746	-1.31	0.171	-1.9	-0.177	-3.62
COC(=O)CC=C[C@@H](C)[C@@H](C=NO[C@@H](C)c1cc(-c2c(C)cc(C)cc2C)no1)OC	-0.387	-0.483 (inactive)	-0.161	-0.156	-0.604	-0.556	-0.52	-1.32	-1.36	-0.627
COc1ccc(CCNC(=O)[C@@H]2c3ccccc3C(=O)N(c3ccc(C)cn3)[C@H]2c2ccc(CO)cc2)cc1	0.45	0.378 (inactive)	-0.406	-0.0959	0.77	1.5	0.539	-0.121	-1.76	-1.45
